The supplement of paper PMC6555819

Experiments:
Assay in all cases: PBM binding z-score (relative to random genomic background probes); higher = stronger binding; sequences stand for … in GC…GCGATTGACAGCGTAGAATGAAGG
[1] = test system: FXR:RXRa (NR concentration 270 nM, RXRa partner concentration 90 nM)
In short: (§1)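 Binding z-scores were set against random background probes. The data came from custom Agilent 4×180K protein-binding microarrays carrying double-stranded probes with 34-nt variable regions, incubated 1 h with ligand-free nuclear receptor dimers. Partner-specific antibodies detected binding, and scanned fluorescence was regression-normalized.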

[2] = test system: LXRa:RXRa (NR concentration 270 nM, RXRa partner concentration 90 nM)
In short: as §1

[3] = test system: LXRa homodimer (NR concentration 270 nM)
In short: as §1

[4] = test system: LXRb:RXRa (NR concentration 270 nM, RXRa partner concentration 90 nM)
In short: as §1

[5] = test system: LXRb homodimer (NR concentration 270 nM)
In short: as §1

[6] = test system: PPARa:RXRa (NR concentration 270 nM, RXRa partner concentration 90 nM)
In short: as §1

[7] = test system: PPARg:RXRa (NR concentration 180 nM, RXRa partner concentration 90 nM)
In short: as §1

[8] = test system: PPARg:RXRa 270nM:90nM, anti-RXR (NR concentration 270 nM, RXRa partner concentration 90 nM)
In short: as §1

[9] = test system: PPARg:RXRa 30nM:10nM, anti-RXR (NR concentration 30 nM, RXRa partner concentration 10 nM)
In short: as §1

[10] = test system: PPARg:RXRa 90nM:30nM, anti-RXR (NR concentration 90 nM, RXRa partner concentration 30 nM)
In short: as §1

[11] = test system: PPARg:RXRa DBDmut IVT, anti-RXR (DBD mutation: RXRa K156A/R161A, NR concentration 270 nM, RXRa partner concentration 90 nM)
In short: as §1

[12] = test system: PPARg:RXRa IVT, anti-PPARg (NR concentration 270 nM, RXRa partner concentration 90 nM)
In short: as §1

[13] = test system: PPARg DBDmut:RXRa IVT, anti-PPARg (DBD mutation: PPARg1 K132A/R137A, NR concentration 270 nM, RXRa partner concentration 90 nM)
In short: as §1

[14] = test system: PPARg DBDmut IVT, anti-PPARg (DBD mutation: PPARg1 K132A/R137A, NR concentration 270 nM)
In short: as §1

[15] = test system: PPARg homodimer (NR concentration 180 nM)
In short: as §1

[16] = test system: PXR:RXRa (NR concentration 270 nM, RXRa partner concentration 90 nM)
In short: as §1

[17] = test system: PXR homodimer (NR concentration 270 nM)
In short: as §1

[18] = test system: RARa:RXR (NR concentration 270 nM, RXRa partner concentration 90 nM)
In short: as §1

[19] = test system: RARa homodimer (NR concentration 270 nM)
In short: as §1

[20] = test system: RARb:RXRa (NR concentration 270 nM, RXRa partner concentration 90 nM)
In short: as §1

Question: Which results are given for CCTACTGGACCATCAGGTCATTGATATCAACGTT?
Answer: PBM binding z-score [1]: 1.87; PBM binding z-score [2]: 1.86; PBM binding z-score [3]: 2.81; PBM binding z-score [4]: 2.53; PBM binding z-score [5]: 1.02; PBM binding z-score [6]: 2.43; PBM binding z-score [7]: 1.14; PBM binding z-score [8]: 1.97; PBM binding z-score [9]: 0.798; PBM binding z-score [10]: 1.68; PBM binding z-score [11]: 2.13; PBM binding z-score [12]: 2.58; PBM binding z-score [13]: 0.468; PBM binding z-score [14]: 0.568; PBM binding z-score [15]: 2.23; PBM binding z-score [16]: 2.09; PBM binding z-score [17]: 1.45; PBM binding z-score [18]: 2.25; PBM binding z-score [19]: 1.47; PBM binding z-score [20]: 1.97

Question: Which results are given for CCTTACGGGTCAAGGGTATAGCACGGGTGGTACG?
Answer: PBM binding z-score [1]: 5.14; PBM binding z-score [2]: 3.24; PBM binding z-score [3]: -0.107; PBM binding z-score [4]: 2.59; PBM binding z-score [5]: -0.218; PBM binding z-score [6]: 5.12; PBM binding z-score [7]: 5.03; PBM binding z-score [8]: 5.23; PBM binding z-score [9]: 2.3; PBM binding z-score [10]: 4.37; PBM binding z-score [11]: 1.83; PBM binding z-score [12]: 3.8; PBM binding z-score [13]: 0.361; PBM binding z-score [14]: -0.594; PBM binding z-score [15]: 3.73; PBM binding z-score [16]: 2.9; PBM binding z-score [17]: -0.229; PBM binding z-score [18]: 4.27; PBM binding z-score [19]: 0.518; PBM binding z-score [20]: 3.98

Question: For CGTCCAAGGTCAGAAGGTCAGTGAAAGCGACGTG, which PBM binding z-score [1] is on record?
Answer: The PBM binding z-score was 5.88.

Question: What about the PBM binding z-score [2] of the same sequence?
Answer: Its PBM binding z-score is 4.43.

Question: And the PBM binding z-score [3]?
Answer: Its PBM binding z-score is 0.719.

Question: And the PBM binding z-score [4]?
Answer: Its PBM binding z-score is 3.22.

Question: What about the PBM binding z-score [5] of the same sequence?
Answer: The PBM binding z-score was -0.0292.

Question: And the PBM binding z-score [6]?
Answer: Its PBM binding z-score is 5.

Question: What about the PBM binding z-score [7] of the same sequence?
Answer: The PBM binding z-score was 3.62.

Question: And the PBM binding z-score [8]?
Answer: Its PBM binding z-score is 4.51.

Question: What about the PBM binding z-score [9] of the same sequence?
Answer: The PBM binding z-score was 0.861.

Question: And the PBM binding z-score [10]?
Answer: The PBM binding z-score was 3.11.

Question: What about the PBM binding z-score [11] of the same sequence?
Answer: The PBM binding z-score was 2.28.

Question: What about the PBM binding z-score [12] of the same sequence?
Answer: Its PBM binding z-score is 3.06.

Question: And the PBM binding z-score [13]?
Answer: Its PBM binding z-score is 0.15.

Question: And the PBM binding z-score [14]?
Answer: Its PBM binding z-score is -0.646.

Question: What about the PBM binding z-score [15] of the same sequence?
Answer: Its PBM binding z-score is 3.82.

Question: And the PBM binding z-score [16]?
Answer: The PBM binding z-score was 4.48.

Question: And the PBM binding z-score [17]?
Answer: Its PBM binding z-score is 0.822.

Question: And the PBM binding z-score [18]?
Answer: The PBM binding z-score was 5.89.

Question: And the PBM binding z-score [19]?
Answer: The PBM binding z-score was 1.32.

Question: What about the PBM binding z-score [20] of the same sequence?
Answer: Its PBM binding z-score is 5.45.
